# The list is not random: actives were taken first. Their share in the collection is about 7.4%.
# ELG1 genotox – inducers of genotoxicity in HEK293T ELG1-luciferase cells; HEK293T ELG1-luciferase reporter, luminescence, 16 h; Potency, µM (doses to about 46 µM), without a hit: top-dose activity change, positive = activation, actives largely listed as activators; hit rate 1.3% among 330,000; also: % of control where 0% means no effect; nearly all actives have a fitted effect of over 60% in size
#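 ELG1-luciferase HEK293T cells, 2,000/well; compound pinned in; 16 hr, 37 °C, 5% CO2; ONE-Glo, 30 min RT; luminescence on CCD imager.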
# NPC1 prom act – activates the NPC1 promoter; Huh7 NPC1 promoter luciferase reporter, 24 h; Potency, µM (doses to about 9.22 µM), without a hit: at the highest dose activation, actives largely listed as activators; hit rate 2.4% among 320,000; also: % of control where 0% means no effect; nearly all actives have a fitted effect of over 60% in size
#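 NPC1 promoter–luciferase Huh7 cells; 24 h compound; luminescence.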
# FLuc counter – counter-screen for miR-21 project: firefly luciferase inhibitors or activators; P08659; purified FLuc, Km substrates, luminescence inhibition; Potency, µM (top dose mostly 57.5 µM), without a hit: at the top dose activity change, negative = inhibition, usual class: inhibitors; hit rate 6.9% among 360,000; AID 588342;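 also: plate controls were vehicle for no effect and reference inhibitor for full effect; nearly all actives have a fitted effect of over 55% in size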
# Target sequence (P08659 whole entry, looked up): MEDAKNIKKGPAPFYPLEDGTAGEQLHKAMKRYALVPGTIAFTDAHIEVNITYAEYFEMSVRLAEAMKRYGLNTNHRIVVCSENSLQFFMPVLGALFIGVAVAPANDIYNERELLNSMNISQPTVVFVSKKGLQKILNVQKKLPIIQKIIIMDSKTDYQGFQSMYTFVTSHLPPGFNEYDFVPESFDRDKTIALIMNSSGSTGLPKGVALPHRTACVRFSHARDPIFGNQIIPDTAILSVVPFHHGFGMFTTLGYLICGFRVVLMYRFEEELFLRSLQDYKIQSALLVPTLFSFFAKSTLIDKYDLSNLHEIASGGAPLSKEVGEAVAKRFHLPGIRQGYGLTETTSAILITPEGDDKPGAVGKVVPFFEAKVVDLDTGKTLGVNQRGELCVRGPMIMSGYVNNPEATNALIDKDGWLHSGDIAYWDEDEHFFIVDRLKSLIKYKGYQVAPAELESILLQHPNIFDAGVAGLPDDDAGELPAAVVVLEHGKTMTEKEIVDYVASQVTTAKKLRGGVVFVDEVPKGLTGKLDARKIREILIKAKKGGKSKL
#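 Purified P. pyralis luciferase, 10 nM final, with Km-level 10 uM D-luciferin and 10 uM ATP in 50 mM Tris acetate pH 7.5, 10 mM Mg acetate, 0.01% Tween-20, 0.05% BSA; 6-point qHTS titration about 60 µM downward; luminescence read.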
# Rab9 promoter act – activates the Rab9 promoter; Potency, µM (doses to about 9.22 µM), for inactives: at the top dose activation, negative = inhibition, usual class: activators; hit rate 2.8% among 320,000; AID 485297; Huh7 Rab9 promoter-luciferase reporter, luminescence, 24 h; also: % of control where 0% means no effect; nearly all actives have a fitted effect of over 60% in size
#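 Stable Rab9-luc Huh7, 1500 cells/well, 2 h settle; cmpd in DMSO, 24 h, 37 °C/5% CO2; luciferase reagent 10 min RT; luminescence.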
# SMN2 splice up – increases expression of the SMN2 splice variant. HEK293 SMN2-luciferase splicing reporter, luminescence, 30-36 h. Potency, µM (doses to about 46.1 µM), for the others: top-dose activity change, positive = activation, hits mostly activators. hit rate 2.8% among 210,000. AID 1458; also: % of control where 0% means no effect; nearly all actives have a fitted effect of over 55% in size
#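 HEK293 cells carry an SMN2 minigene-luciferase reporter in which exon 7 inclusion puts luciferase in frame. Cells were seeded at 2000 cells/well, attached for 10-12 hours, then exposed to compounds for 30-36 hours at 37C before ONE-Glo luminescence.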
# An asterisk follows results filed as active; ? = inconclusive; . = no result shown. Calls follow the shape of the dose curve; as a rule, active = well fitted curve in the direction sought with a large enough effect; inconclusive = small, poorly fitted or top-dose-only effect, or another doubt; inactive = no such curve, though single readings can be large; an effect the other way counts as inactive or inconclusive. Potency is read from the fitted curve at half-maximal effect.
SMILES,ELG1 genotox,NPC1 prom act,FLuc counter,Rab9 promoter act,SMN2 splice up
Cc1nn(Cc2ccccc2Cl)c(C)c1NC(=O)c1cc(C(C)C)on1,.,.,-15%,.,?
COc1cc(NC(=O)C2=COCCO2)c(OC)cc1Cl,0%,1%,-1%,0%,.
CC(=O)Nc1nc(COc2ccccc2)cs1,10µM*,3.2µM*,?,?,18µM*
COc1ccc(C(=O)/C=C/c2cn(CN3CCN(C)CC3)c3ccccc23)cc1,?,21%,6µM*,27%,-55%
COC(=O)[C@@]1(Cc2ccc(OC)cc2)[C@H]2c3cc(C(=O)N(C)C)n(Cc4cc(C)n(C)n4)c3C[C@H]2CN1C(=O)c1ccccc1,.,.,.,.,-7%
O=C(/C=C/c1ccccc1Cl)Nc1ccc2c(c1)C(=O)NC2=O,-4%,-2%,?,2%,-14%
O=C(Nc1ccc2c(c1)OCO2)O[C@@H]1C[C@H]2CCC(=O)N3CC[C@@H](C1)[C@@H]23,-4%,3%,-2%,8%,.
[O-]/[N+](=C/c1ccc(F)cc1)c1ccc(Cl)cc1,16µM*,?,4.8µM*,18%,11%
Cc1ccc(C)c(Cn2c(=O)n(CC3CCC(C(=O)N4CCOCC4)CC3)c(=O)c3sccc32)c1 (stereo unspecified),.,.,-3%,.,.
Cc1nc(N/N=C/c2ccccn2)sc1C,0.13µM*,-30%,0.15µM*,-41%,.
CSc1nccc(N/N=C/c2ccccc2)n1,?,1.6µM*,2.7µM*,1.4µM*,.
O=C(Nc1ccc(N2CCOCC2)nc1)c1cccs1,16%,?,?,2.5µM*,11µM*
O=C(N/N=C/c1c[nH]c2ccccc12)c1cc(Br)ccc1O,6%,19%,27µM*,14%,.
CCOC(=O)c1ccc(Nc2ncnc3nc[nH]c23)cc1,?,?,?,?,10µM*
COc1ccc(CNC(=O)c2sc3nc4c(c(C(F)(F)F)c3c2N)CCC4)cc1OC,4%,0%,21µM*,-5%,-76%
CCC(COC)NC(=O)CCc1nnc(Cc2cccc(C(F)(F)F)c2)o1 (stereo unspecified),14%,2%,?,25%,.
Cc1ccccc1Nc1nnc(SCC(=O)Nc2ccccc2[N+](=O)[O-])s1,-1%,-1%,-14%,18%,-3%
O=C(Nc1cccnc1)c1cc(-c2ccc(Cl)cc2Cl)on1,?,4µM*,0.38µM*,?,.
O=C(/C=C/c1ccccc1Cl)Nc1ccc(Cl)cn1,?,?,-6%,1.1µM*,.
Cc1ccccc1OCC(=O)NC(C)c1ccccc1 (stereo unspecified),-3%,2%,-1%,-6%,.
CCOc1ccc(-n2c(=O)c3c(C)c(C)sc3n(CC(=O)Nc3ccc(CC)cc3)c2=O)cc1,.,.,-2%,.,3%
CN(CC(=O)Nc1cccc(F)c1)C(=O)c1ccccc1OCCOc1ccccc1,0%,-1%,2%,11%,.
CCOc1ccc(-n2ccnc(SCC(=O)Nc3cccc(OC)c3)c2=O)cc1,.,4%,?,0%,.
N#C/C(=C\c1ccco1)c1nc2ccccc2s1,7.3µM*,29%,1.7µM*,?,11µM*
O=C(Nc1ccccc1)N1CCC(C(=O)N2CCN(c3ccccc3F)CC2)CC1,-7%,0%,-1%,1%,2%
SMILES,ELG1 genotox,NPC1 prom act,FLuc counter,Rab9 promoter act,SMN2 splice up
CC(C)(C)NC(=O)NC(=O)Cn1ccsc1=N,1%,-3%,4%,1%,3%
COc1ccc(-c2nc3cc([N+](=O)[O-])ccc3o2)cc1,?,2.5µM*,0.48µM*,1.6µM*,.
Cc1nc2cc(NC(=O)Nc3cccc4ccccc34)ccc2n1C,?,3.2µM*,0.95µM*,0.89µM*,4µM*
Cc1ccc(Cl)cc1-n1c(CCC(=O)O)ccc1-c1cccs1,.,.,?,.,-5%
O=C(Cn1ncc2c(=O)oc3ccccc3c21)NCc1ccccc1Cl,.,.,0%,.,-15%
O=C(COc1ccc(Cl)cc1)Nc1cccc(-c2ccc(N3CCOCC3)nn2)c1,2.1µM*,3.2µM*,1.3µM*,1.6µM*,.
CC1Cc2ccccc2N1C(=O)C1CC(=O)N(c2ccccc2)C1 (stereo unspecified),-3%,-7%,-2%,1%,.
NC(=S)N/N=C/c1ccccc1,1%,1%,0%,-10%,22%
COc1ccc(NC(=O)Nc2cccnc2)c(OC)c1,3%,1%,-10%,-2%,7%
O=C1CSC(=S)N1/N=C/C=C/c1ccccc1,-2%,0%,?,-1%,1%
c1ccn(-c2ccc(-c3ccn[nH]3)cc2)c1,18%,?,11µM*,?,?
COc1cccc(/C=C/C(=O)c2cccc([N+](=O)[O-])c2)c1OC,?,9%,11µM*,-7%,-2%
CCOc1cccc(Nc2nn(-c3ccc(OC(F)(F)F)cc3)nc2C(C)=O)c1,.,.,7%,.,8%
CN(C(=O)c1ccccc1)c1nc2ccccc2s1,?,0.28µM*,0.85µM*,0.56µM*,4.5µM*
CC1CCN(Cc2c(O)ccc3c(=O)c(-c4nc5ccccc5s4)c(N)oc23)CC1,-1%,-4%,11µM*,-4%,20%
O=C(O)c1cn(C2CC2)c2cc(N3CCN(S(=O)(=O)c4ccc5c(c4)OCCO5)CC3)c(F)cc2c1=O,-8%,-5%,6%,17%,-47%
CS(=O)(=O)N1CCN(c2nc(-c3ccccc3)cs2)CC1,?,14%,?,0%,9%
CCN(c1ccc(C)cc1C)S(=O)(=O)c1nnc(NC(=O)c2ccc(F)cc2)s1,.,.,2%,.,.
COc1ccc(C2=NN(C(=O)CN3CCOCC3)C(c3nc4ccccc4[nH]3)C2)cc1 (stereo unspecified),?,11%,15µM*,?,?
O=c1oc(-c2ccc([N+](=O)[O-])cc2)nc2ccc(O)cc12,-4%,-4%,15µM*,?,-7%
O=C(/C=C/c1ccco1)Nc1ccccc1C(=O)O,10µM*,2µM*,2.7µM*,2.8µM*,13µM*
Cc1ccc(O)c(-n2nc3ccccc3n2)c1,?,3.2µM*,2.7µM*,3.2µM*,.
COc1cc(/C=C/C(O)=C/C(=O)/C=C/c2ccc(O)cc2)ccc1O,10%,-1%,-25%,-1%,.
COc1ccc(N=C2NC(=O)/C(=C/c3ccc(O)c(OC)c3)S2)cc1,12%,-5%,?,-2%,-14%
Cc1ccccc1N1CCN(c2ccc(NC(=O)C3CCCCC3C(=O)O)cc2)CC1 (stereo unspecified),1%,0%,11µM*,1%,-19%
Cc1cccc(N2CCN(C(=O)Cn3ncc4c([nH]c5ccccc54)c3=O)CC2C)c1 (stereo unspecified),.,.,-2%,.,.
c1ccn2cc(C34CC5CC(CC(C5)C3)C4)nc2c1,-7%,-9%,?,12%,-26%

# Screening data from PubChem.
